Laboratory results reported in PubChem BioAssay (NCATS).
Inconclusive results are not listed. The source made the active and inactive calls. Calls follow the shape of the dose curve; as a rule, active = well fitted cell-killing curve with a large enough effect; inconclusive = small, poorly fitted or top-dose-only effect, or effect the other way; inactive = no such curve, though single readings can be large or run the other way.

Experiment: qHTS of pediatric cancer cell lines to identify multiple opportunities for drug repurposing: Confirmatory screen for Saos-2 cells (AID 1347127); also: nearly all actives have a fitted effect of over 60% in size
Conditions: Saos-2 osteosarcoma cell viability; series mostly up to 45.9 µM
Excerpt: Drug repurposing or repositioning has been offered as a strategy for drug development in oncology programs. This approach has special potential for childhood cancers and other rare or orphan diseases, where the expected return on new drug development has been a disincentive to pharmaceuticals.
In this project we exploit the poly-pharmacology of drugs to discover new indications via phenotypic screening of a panel of 19 well-characterized cell lines derived from solid tumors seen in children and adolescents. The goal is to identify approved drugs with previously unrecognized anticancer properties that has the potential to reveal new mechanisms and biological processes involved in carcinogenesis or drug resistance. We employed a titration-based paradigm (quantitative high-throughput screening or qHTS), where all compounds were tested at multiple concentrations for their effect on cell viability. Concentration-response curves (CRCs) were derived directly from the primary screen, and both potency and efficacy values were used to identify compounds with robust bioactivity profiles. We screened the NIH Chemical Genomics Center (NCGC) Pharmaceutical Collection (NPC) and Mechanism Interrogation Plate (MIPE) small molecule collections of approved and investigational compounds against these cell lines; and measured metabolically active cells after 48 hours of compound treatment as a proxy for cell viability.
Assay Submitter: Nathalia J. Martinez, National Center for Advancing Translational Sciences, National Institutes of Health, Rockville, MD, USA; email: natalia.martinez@nih.gov
[1] Shen, M et al. Quantitative high-throughput phenotypic screening of pediatric cancer cell lines identifies multiple opportunities for drug repurposing. Oncotarget 2017 Dec 19;9(4):4758-4772. PMID 29435139.
The cells were obtained from University of North Carolina (UNC), Pediatric Preclinical Testing Program (PPT), and Coriell Institute (CI).
qHTS cell viability assay:
Cells were assayed in growth media at a density of 500-1,000 cells/well. Five microliters of cells were dispensed into 1,536-well, white, solid-bottom, TC-treated plates (Greiner Bio One) using a multidrop dispenser and incubated at 37 degrees C, 5% CO2, under a humidified atmosphere for 5 hours. Twenty-three nanoliters of compounds and controls (neutral control DMSO or positive control bortezomib at final concentration of 2.3 µM) were subsequently transferred by Kalypsys pintool. For primary screens, the MIPE collection was tested at 11-point dilutions (final concentrations range from 0.78 nM to 46 µM) and the NPC collection at 8-point dilutions (final concentrations range from 0.59 nM to 46 µM). Compounds tested in follow-up screens were assayed at 11-point dilutions. Cells were incubated for 48 hours, followed by addition of 3 µL of CellTiter-Glo (Promega). After a 15 min incubation at room temperature, samples were analyzed for luminescence intensity using a ViewLux High-throughput CCD imager equipped with clear filters.
Potency is read from the fitted curve at half-maximal effect.

Compound	Potency
CC[C@@]1(O)C(=O)OCc2c1cc1n(c2=O)Cc2cc3c(CN(C)C)c(O)ccc3nc2-1	0.208 µM (active)
O=C(Nc1ccc([N+](=O)[O-])cc1Cl)c1cc(Cl)ccc1O	2.29 µM (active)
CCCCc1oc2ccccc2c1C(=O)c1cc(I)c(OCCN(CC)CC)c(I)c1	44.7 µM (active)
CC(C)C(=O)Nc1ccc([N+](=O)[O-])c(C(F)(F)F)c1	inactive
CC(COc1ccccc1)N(CCCl)Cc1ccccc1 (centres undefined)	14.7 µM (active)
O=C1c2c(O)ccc(O)c2C(=O)c2c(NCCNCCO)ccc(NCCNCCO)c21	0.737 µM (active)
NC(=O)NO	inactive
COC(=O)Nc1nc2ccc(C(=O)c3cccs3)cc2[nH]1	0.131 µM (active)
COc1cc2c(c(OC)c1OC)-c1ccc(OC)c(=O)cc1[C@@H](NC(C)=O)CC2	0.0447 µM (active)
CS(=O)(=O)Nc1ccc([N+](=O)[O-])cc1Oc1ccccc1	inactive
CCC1(c2ccccc2)C(=O)NCNC1=O	inactive
Clc1ccc(C(c2ccccc2Cl)C(Cl)Cl)cc1 (centres undefined)	inactive
NC12CC3CC(CC(C3)C1)C2	inactive
Clc1ccc2nsnc2c1NC1=NCCN1	20.8 µM (active)
